40 compounds from PubChem BioAssay (NCATS) can be followed below.

Calls of active or inactive are those of the source. Calls come from the whole dose curve; as a rule, active = well fitted curve in the direction sought with a large enough effect; inconclusive = small, poorly fitted or top-dose-only effect, or another doubt; inactive = no such curve, though single readings can be large or run the other way.

Chain of Alpha-galactosidase (Coffea arabica) (Q42656 whole entry, looked up): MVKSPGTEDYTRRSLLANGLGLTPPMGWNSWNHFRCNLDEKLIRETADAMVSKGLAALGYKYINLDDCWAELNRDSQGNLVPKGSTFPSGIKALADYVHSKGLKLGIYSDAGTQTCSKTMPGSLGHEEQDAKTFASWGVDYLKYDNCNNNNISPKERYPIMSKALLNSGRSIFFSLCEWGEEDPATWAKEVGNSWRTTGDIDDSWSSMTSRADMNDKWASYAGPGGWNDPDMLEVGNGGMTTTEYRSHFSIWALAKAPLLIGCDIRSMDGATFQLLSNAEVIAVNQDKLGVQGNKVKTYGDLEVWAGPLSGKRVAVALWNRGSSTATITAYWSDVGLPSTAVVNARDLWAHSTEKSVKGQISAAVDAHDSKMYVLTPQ

The target of the assay is Alpha-galactosidase (Coffea arabica) (UniProt Q42656). Kind of assay: Counterscreen for Glucocerebrosidase Inhibitors: qHTS Assay for Coffee Bean alpha-Galactosidase at pH 4.5 (AID 957). The note with it: purified coffee bean alpha-galactosidase, fluorogenic substrate; series mostly up to 76.9 µM. An excerpt:
NIH Chemical Genomics Center [NCGC]
NIH Molecular Libraries Screening Centers Network [MLSCN]
PI Name: Zheng, Wei [NIH]
Alpha-galactosidase is a homodimeric glycoprotein that hydrolyzes the terminal alpha-galactosyl moieties from glycolipids and glycoproteins. Deficiency of this enzyme results in Fabry Disease with progressive accumulation of globotriaosylceramide and other glycosphingolipids in vascular endothelial cells that causes renal failure, myocardial infarction and stroke, and premature death in patients. It has reported that the improper folding and trafficking of alpha-galactosidase resulted from the genetic mutations may account for a significant numbers of Fabry patients. […] We optimized this coffee bean alpha-galactosidase assay in 1536-well plate format as a counter-screen assay for identifying the selective small molecule inhibitors of other lysosomal enzymes.
NCGC Assay Protocol Summary:
This is a fluorogenic enzyme assay with 4-Methylumbelliferyl alpha-D-galactopyranoside as the substrate and green coffee bean […] (from Sigma-Aldrich) as the enzyme preparation. Upon the hydrolysis of this fluorogenic substrate, the resulting product, […]. 4-Methyllumbelliferone, can be excited at 365 nm and emits at 440 nm which can be detected by a standard fluorescence plate reader. Data were normalized to the controls for basal activity (without enzyme) and 100% activity (with enzyme). In the AC50 values were determined from concentration-response data modeled with the standard Hill equation.
Assay buffer: 50 mM citric acid, 0.005% Tween-20, pH 4.5. (pH 5.9 is an optimal condition for this enzyme assay. This assay in pH 4.5 is used for comparison the inhibitor activities with the human alpha-galactosidase assay)
1536-well assay protocol for the coffee bean alpha-galactosidase:
(1) Add 2 ul/well of enzyme (2 nM final)
(2) Add 23 nL compounds in DMSO solution. The final titration was 0.7 nM to 77 uM.
(3) Add 1 ul of substrate (80 uM final)
(4) Incubate at room temperature for 20 min.
(5) Add 2 ul stop solution (1M NaOH and 1M Glycine mixture, pH 10)
(6) Detect the assay plate in a ViewLux plate reader (PerkinElmer) with Ex=365 nm and Em=440nm.
Keywords: Alpha-galactosidase, Fabry Disease, pharmacological chaperone, chaperone therapy, high throughput screening, alpha-galactosidase inhibitor, MLSMR, MLSCN, NIH Roadmap, qHTS and NCGC
As for `NC(N)=NOCCC(N)C(=O)O` (stereo not given), the compound was called inactive. Under `c1ccc(CCCN2CCN(CCOC(c3ccccc3)c3ccccc3)CC2)cc1` stands “inactive”; under `CCCN1CCO[C@@H]2c3cc(O)ccc3OC[C@H]21`, “inactive”. For the compound `CCCCc1ccc(C(=O)O)nc1`, the call was inactive. Regarding `CCN1CCc2nc(N)oc2CC1`, the compound was called inactive. Regarding `c1ccc2sc(C3(N4CCCCC4)CCCCC3)cc2c1`, the call was inactive. `COc1ccc2c(c[n+](C)c3c4cc5c(cc4ccc23)OCO5)c1OC`: the outcome was inactive. Under `Clc1cnc(Oc2ccc(Oc3ncc(Cl)cc3Cl)cc2)c(Cl)c1` stands “inactive”. As to `CNCCc1ccc(O)c(O)c1`, the outcome was inactive. Turning to `CNCCc1c[nH]c2ccc(O)cc12`, the result was inactive. Turning to `C[C@@H]1O[C@H](C[N+](C)(C)C)C[C@H]1O`, the result was inactive.

In the case of `CS(=O)(=O)Nc1ccc([N+](=O)[O-])cc1Oc1ccccc1`, the call was inactive. Take `NCCc1c[nH]c2ccc(O)cc12`: the compound was classed as inactive. Under `CC(C)(Sc1ccc(CCN(CCCCC2CCCCC2)C(=O)NC2CCCCC2)cc1)C(=O)O` stands “inactive”; under `CC[C@@]1(O)C(=O)OCc2c1cc1n(c2=O)Cc2cc3ccccc3nc2-1`, “inactive”; under `CC(=O)NCCc1c[nH]c2ccccc12`, “inactive”. For the compound `C[C@]12N[C@H](Cc3ccccc31)c1ccccc12`, the outcome was inactive. Under `O=C1CCCN1CC#CCN1CCCC1` stands “inactive”. Under `CCCN(CCC)[C@@H]1CCc2ccc(O)cc2C1` stands “inactive”. As for `CC(=O)Oc1ccccc1C(=O)O`, the result was inactive. Take `NCc1cc(=O)[nH]o1`: the call was inactive.

On to `Cn1cnc(CCN)c1`, for which the compound was called inactive.

Turning to `CCc1c(C)[nH]c2c1C(=O)C(CN1CCOCC1)CC2` (stereo not given), the outcome was inactive.

In the case of `NC(=NCCC[C@H](N)C(=O)O)N[N+](=O)[O-]`, the compound was called inactive. On to `CCn1cc(C(=O)O)c(=O)c2cc3c(cc21)OCO3`, for which the result was inactive. For `CCCN1CCC[C@H](c2cccc(O)c2)C1`, the compound was called inactive.

With `Cc1c(C(=O)c2cccc3ccccc23)c2cccc3c2n1[C@H](CN1CCOCC1)CO3`, the compound was classed as inactive.

With `CC(C)c1ccc2c(c1)c(SC(C)(C)C)c(CC(C)(C)C(=O)O)n2Cc1ccc(Cl)cc1`, the compound was called inactive. Under `NCCc1c[nH]c2ccccc12` stands “inactive”. As for `S=C(NC1CCCCC1)N1CCC(c2cnc[nH]2)CC1`, the compound was called inactive. Turning to `O=C(O)CC[N+](=O)[O-]`, the compound was classed as inactive. As for `CCOC(=O)C1=C[C@@]2(CC)CCCN3CCc4c(n1c1ccccc41)[C@H]32`, the compound was classed as inactive. Turning to `Cc1nc(-c2ccc(-c3ccc(C(=O)N4CCc5cc6c(cc54)C4(CCN(C)CC4)CO6)cc3)c(C)c2)no1`, the outcome was inactive. Regarding `Cc1nccc2c1[nH]c1ccccc12`, the result was inactive. Under `CC#C[C@]1(O)CC[C@H]2[C@@H]3CCC4=CC(=O)CCC4=C3[C@H](c3ccc(N(C)C)cc3)C[C@@]21C` stands “inactive”; under `C[N+](C)(C)CC(=O)O`, “inactive”; under `NCCS`, “inactive”.

`O=C(O)Cc1cnc[nH]1`: the compound was classed as inactive.

For `CC(C)Oc1cccnc1N(C)C1CCN(Cc2ccccc2)CC1`, the call was inactive. Under `CCN(CC)CCNC(=O)c1ccc(NC(C)=O)cc1` stands “inactive”.
